Shown is part of a subset that was picked to be rich in hits.
MBNL1-CUG inh = qHTS Assay for Inhibitors of MBNL1-poly(CUG) RNA binding | Muscleblind-like protein 1 (Homo sapiens), Q9NR56 | TR-FRET MBNL1-His/biotin-(CUG)12 binding, 665/545 ratio | Potency, µM (highest dose often 57.5 µM), usual class: inhibitors | 280,000 tested, 0.036% active | AID 2675, 2010; active means well fitted inhibition curve with a large enough effect in the signal ratio, with a control signal flat, not every such curve was filed as active; inconclusive means small, poorly fitted or top-dose-only effect, or effect the other way, or a change in a side signal; inactive means no such curve, though single readings can be large or run the other way; the % refers to the signal ratio
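Ratiometric TR-FRET (665 over 545 nm, excitation 340 nm) tracks disruption of MBNL1-His/biotin-(CUG)12 complex after 60 min at room temperature, with compounds at 92 nM to 58 uM final.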
Rango release inh = qHTS Assay for Inhibitors of RanGTP induced Rango (Ran-regulated importin-beta cargo) - Importin beta complex dissociation | Snurportin-1 (Homo sapiens) + GTP-binding nuclear protein Ran (Homo sapiens) + Importin … | Biochemical FRET Rango-importin beta, RanGTP-induced dissociation | Potency, µM (titrated, usually from 46.1 µM) | 340,000 tested, 0.071% active | AID 540253, 2011; further: nearly all actives have a fitted effect of over 45% in size
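Quantitative HTS using a FRET biosensor: 0.1 uM Rango, 0.25 uM importin beta, 0.6 uM Ran, 2 mM GTP, 0.2 uM RCC1 final, PBS with DTT, Tween-20 and BSA. Post-read taken 45 min after Ran addition.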
CBFb-RUNX1 inh = qHTS Assay for Compounds Blocking the Interaction Between CBF-beta and RUNX1 for the Treatment of Acute Myeloid Leukemia; AlphaScreen CBFb-His/RUNX1-biotin binding, biochemical; Potency, µM (highest dose often 59.8 µM), actives largely listed as inhibitors; 230,000 tested, under 10 active; Runt-related transcription factor 1 (Homo sapiens) + Core-binding factor subunit beta …; active means well fitted curve in the direction sought with a large enough effect; inconclusive means small, poorly fitted or top-dose-only effect, or effect the other way, or another doubt; inactive means no such curve, though single readings can be large or run the other way
Target sequence (Q01196 whole entry, looked up): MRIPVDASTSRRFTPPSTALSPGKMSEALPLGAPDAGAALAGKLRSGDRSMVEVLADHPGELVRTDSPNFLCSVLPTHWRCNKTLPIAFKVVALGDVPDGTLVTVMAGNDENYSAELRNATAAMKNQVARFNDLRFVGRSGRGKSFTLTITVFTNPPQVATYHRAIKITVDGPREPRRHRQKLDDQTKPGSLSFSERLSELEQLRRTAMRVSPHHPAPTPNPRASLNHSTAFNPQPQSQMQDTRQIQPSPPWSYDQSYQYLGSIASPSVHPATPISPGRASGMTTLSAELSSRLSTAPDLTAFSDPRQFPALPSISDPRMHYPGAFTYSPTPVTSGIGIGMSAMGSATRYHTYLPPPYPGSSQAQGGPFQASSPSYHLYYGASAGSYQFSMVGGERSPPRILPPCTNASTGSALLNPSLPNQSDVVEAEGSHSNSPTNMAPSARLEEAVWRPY
Target sequence (Q13951 whole entry, looked up): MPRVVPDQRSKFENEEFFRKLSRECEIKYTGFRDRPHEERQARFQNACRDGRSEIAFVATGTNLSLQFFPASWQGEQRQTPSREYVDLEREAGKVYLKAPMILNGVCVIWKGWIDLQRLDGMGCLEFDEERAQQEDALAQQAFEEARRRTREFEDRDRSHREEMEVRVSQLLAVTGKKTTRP
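Inhibition was taken as any reduction in AlphaScreen signal from the CBF-beta–RUNX1 pair (His and biotin tags, 30 nM each), measured after compound (15 min) and bead (90 min) incubations at room temperature.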
Rango complex inh = qHTS Assay for Inhibitors of Rango (Ran-regulated importin-beta cargo) - Importin beta complex formation; Importin subunit beta-1 (Homo sapiens), Q14974; Rango CFP/YFP FRET sensor + importin beta, 45 min; Potency, µM (highest dose often 92.2 µM); 340,000 tested, 0.031% active; AID 540263, 2011; further: nearly all actives have a fitted effect of over 15% in size
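FRET biosensor (snurportin 1 IBB flanked by EYFP and cerulean), 50 nM, with compound 5 min, then 0.125 microM importin beta in PBS, 1 mM DTT, 0.02% Tween-20, 0.1% BSA. CFP/YFP ratio read after 45 min at room temperature; pre-read flags interference.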
ClpP mod = qHTS Assay for Activators of ClpP; AID 651965, 2013; 340,000 tested, 1.9% active; Potency, µM (titrated, usually from 57.5 µM); purified B. subtilis ClpP, FRET peptide cleavage, 20 min; ATP-dependent Clp protease proteolytic subunit (Bacillus subtilis (strain 168)), P80244; active means well fitted falling curve with a large enough effect; inconclusive means small, poorly fitted or top-dose-only effect; inactive means no such curve, though single readings can be large or run the other way; further: the source files actives as falling curves though it sought activators and does not explain the sign; nearly all actives have a fitted effect of over 65% in size
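FRET quenching reversal measured ClpP activation: 10 microg/mL B. subtilis ClpP at pH 8 with the FRET-FV decapeptide, read at 430 nm after 320 nm excitation. The 20-min minus 0-min signal was scaled between DMSO/no-enzyme wells and ADEP (5.8 microM final).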
Large screens that a line does not name were inactive. Unless noted, the call rests on the fitted dose curve.

CN(c1cccc(NC(=O)CN2C(=O)c3ccccc3S2(=O)=O)c1)S(C)(=O)=O	ClpP mod 28µM
COc1ccc(C(O)c2nc(/C=C/c3ccc(C(F)(F)F)cc3)cs2)cc1 (stereo unspecified)	ClpP mod 25µM (no result: MBNL1-CUG inh, Rango release inh, CBFb-RUNX1 inh, Rango complex inh)
Cc1ccc(S(=O)(=O)N2CCN(Cc3nc4ccc(C)cc4o3)CC2)c(C)c1	none (no result: MBNL1-CUG inh, Rango release inh, CBFb-RUNX1 inh, Rango complex inh)
COc1ccc(NC(=O)COc2ccccc2C(=O)Nc2ccccc2)cc1	none (no result: MBNL1-CUG inh, Rango release inh, CBFb-RUNX1 inh, Rango complex inh)
CN(C)c1ccc(/C=N\Nc2ccc([N+](=O)[O-])cc2[N+](=O)[O-])cc1Br	none (no result: MBNL1-CUG inh, Rango release inh, CBFb-RUNX1 inh, Rango complex inh)
Cc1nc2ccccc2c(=O)n1/N=C/c1cc(Br)ccc1O	Rango release inh 10µM, Rango complex inh inconclusive (no result: CBFb-RUNX1 inh, ClpP mod)
COC(=O)c1cc2c(ccc3ccccc32)oc1=O	Rango release inh inconclusive, Rango complex inh inconclusive (no result: MBNL1-CUG inh, CBFb-RUNX1 inh)
N#Cc1c(NC(=O)CSc2nc(-c3ccccc3)cc(C(F)(F)F)n2)sc2c1CCC2	ClpP mod 25µM (no result: MBNL1-CUG inh)
CCN(CC(=O)NCc1ccc(F)cc1)C(=O)Cc1ccc(OC)cc1	ClpP mod 16µM (no result: CBFb-RUNX1 inh)
CC[N+](C)(C)c1ccc(/C=C/c2ccc3ccccc3n2)cc1	none (no result: MBNL1-CUG inh, Rango release inh, CBFb-RUNX1 inh, Rango complex inh)
CCCSCCCNC(=O)Cn1c(-c2cccs2)cc2ccccc21	ClpP mod 28µM (no result: MBNL1-CUG inh, Rango release inh, CBFb-RUNX1 inh, Rango complex inh)
O=C(Nc1cccc2ccccc12)N1CC=CCC1	Rango release inh inconclusive, ClpP mod 28µM
COc1cc(C(O)c2nc(/C=C/c3ccccc3)cs2)ccc1F (stereo unspecified)	none (no result: MBNL1-CUG inh, Rango release inh, CBFb-RUNX1 inh, Rango complex inh)
CCc1ccc2oc(-c3cc(NC(=O)c4cc(OC)c(OC)c(OC)c4)ccc3O)nc2c1	none (no result: MBNL1-CUG inh, Rango release inh, CBFb-RUNX1 inh, Rango complex inh)
Nc1c(C(=O)Nc2ccccc2F)sc2nc(-c3ccco3)ccc12	Rango release inh inconclusive, Rango complex inh inconclusive, ClpP mod 28µM
Cc1ccc(NC(=O)CN2C(=O)c3ccccc3Sc3ncccc32)c(C)c1	none (no result: MBNL1-CUG inh, Rango release inh, CBFb-RUNX1 inh, Rango complex inh)
Cc1cccc(NS(=O)(=O)c2ccc(C3CCCCC3)cc2)n1	ClpP mod 22µM
COc1ccc(NC(=O)Cc2c(O)c3ccccc3[nH]c2=O)cc1	none
Cc1ccc(-n2nc(CO)c(C(=O)NCc3cccnc3)n2)cc1C	ClpP mod 15.8µM (no result: MBNL1-CUG inh, Rango release inh, CBFb-RUNX1 inh, Rango complex inh)
Cn1c2c(c(=O)n3ncnc13)CCCC2	ClpP mod 22.4µM
CCCCNC(=O)[C@@H]1CC=C[C@@H]2CCN(C3CCCCC3)C(=O)[C@@H]21	none (no result: MBNL1-CUG inh, Rango release inh, CBFb-RUNX1 inh, Rango complex inh)
O=C(Nc1cccnc1)c1cc2c(ccc3ccccc32)o1	ClpP mod 25µM
N#Cc1c(N)n(C2CCCCC2)c2nc3ccccc3nc12	Rango release inh inconclusive, Rango complex inh inconclusive, ClpP mod 32µM
CC(Oc1ccc(C(C)(C)C)cc1)c1ccnc2nc(/N=C/N(C)C)nn12 (stereo unspecified)	ClpP mod 28µM
COC(=O)c1cc(-c2c(C)oc3cc(O)ccc3c2=O)c(C)o1	Rango release inh inconclusive, ClpP mod 25µM
COc1ccc2[nH]c(=O)c(CN(C)C(=O)COc3ccccc3)cc2c1	ClpP mod 32µM
Cc1ccc(-c2nc3ncccc3o2)cc1NC(=O)CC(C)C	ClpP mod 11.2µM (no result: MBNL1-CUG inh)
COC(=O)C1CCCCN1C(=O)c1ccc2oc(C(C)C)nc2c1 (stereo unspecified)	none (no result: CBFb-RUNX1 inh)
S=C(NCCCc1cnc[nH]1)NCCCN(CCc1ccccc1)c1ccc(Br)cn1	none (no result: MBNL1-CUG inh, Rango release inh, CBFb-RUNX1 inh, Rango complex inh)
C[n+]1ccc(/C=C/c2ccc([N+](C)(C)C)cc2)c2ccccc21	none (no result: MBNL1-CUG inh, Rango release inh, CBFb-RUNX1 inh, Rango complex inh)
Cc1ccc(S(=O)(=O)N(CC(=O)NC2CC2)c2ccc(C)c(Cl)c2)cc1	ClpP mod 15.8µM (no result: CBFb-RUNX1 inh)
O=c1nc2c(-c3ccc(F)cc3Cl)n[nH]n2c2ccccc12	none (no result: MBNL1-CUG inh, Rango release inh, CBFb-RUNX1 inh, Rango complex inh)
CCN(Cc1ccccc1)C(=O)Cn1c(=O)n(-c2ccc(F)c(Cl)c2)c(=O)c2sc3ccccc3c21	none (no result: MBNL1-CUG inh, Rango release inh, CBFb-RUNX1 inh, Rango complex inh)
Cc1cccc(NS(=O)(=O)c2ccc(C(C)(C)C)cc2)n1	none (no result: CBFb-RUNX1 inh)

Screening results: PubChem BioAssay, National Center for Advancing Translational Sciences (NCATS)
